Hit rate of the full screen: of about 340,000 compounds, about 3,300 (0.97%) were called active. Not shown: some 9% with an inconclusive outcome. The call rests on the fitted dose curve; in most records, active means well fitted inhibition curve with a large enough effect; inconclusive means small, poorly fitted or top-dose-only effect, or effect the other way; inactive means flat fitted curve, though single readings scatter. The list shows a part of the results.
Potency means the concentration at half of the fitted maximal effect.

This assay can be described thus: qHTS Assay for Modulators of miRNAs and/or Inhibitors of miR-21. Further: nearly all actives have a fitted effect of over 55% in size. The note with it: HeLa miR-21-FLuc reporter, luciferase luminescence, 48 h; actives lower the signal. Put shortly:
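Luminescence from a firefly luciferase reporter carrying a miR-21 binding site downstream, stably expressed under a CMV promoter in HeLa cells that make miR-21 endogenously, reports miRNA modulation after 48 h compound exposure up to approximately 40uM final.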
(In general: Quantitative high-throughput screening tests each substance at several concentrations.)
`O=C(NC(=S)Nc1nc2ccccc2s1)c1ccco1`: the Potency is 1.17 µM (active).

Consider `O=S1(=O)CCN2C(=N1)Sc1c2ccc2c1CCCC2`, for which the Potency is 13.1 µM (active).

`BrC(=C\c1ccccc1)/C=N/Nc1nc2ccccc2[nH]1`: the Potency was 16.5 µM (active). The result for `NS(=O)(=O)c1ccccc1NC(=O)c1c(O)c2ccccc2[nH]c1=O` reads 0.736 µM (active); that for `COCCNc1oc(/C=C/c2ccccc2)nc1C#N`, 2.07 µM (active); that for `O=C(O)c1cccc(N/N=C/c2ccc(F)c(F)c2)c1`, 0.233 µM (active).

Turning to `COc1cc2ccccc2cc1C(=O)Nc1ccccc1C`, the Potency is 3.29 µM (active). The result for `Cc1cc(O)cc2c(=O)c3ccccc3sc12` reads 16.5 µM (active). The result for `O=C1/C(=C\Nc2ccc(Cl)cc2)CCN1c1ncccn1` reads 1.31 µM (active).

For `Nn1c(COc2ccc(Cl)cc2)nc2ccccc2c1=O`, the Potency was 7.36 µM (active).

For `COc1ccccc1NC(=O)c1csc2c1CCC(C)C2` (configuration not stated), the Potency is 5.85 µM (active). The result for `c1ccc2c(SCc3cn4ccccc4n3)nncc2c1` reads 14.7 µM (active); that for `Cc1nccc(-c2cc(-c3ccc(Cl)cc3Cl)no2)n1`, 2.33 µM (active). The result for `O=C(COc1ccccc1Cl)Nc1ccc2c(c1)OCO2` reads 1.85 µM (active).

For the molecule `Cc1cc(C)c2c(N)c(C(=O)N/N=C/c3cccs3)sc2n1`, the Potency is 1.47 µM (active). The result for `CCS(=O)(=O)N1Cc2ccccc2CC1C(=O)Nc1nc2ccc(F)cc2s1` (configuration not stated) reads 4.65 µM (active); that for `Fc1ccccc1-n1ncc2c1ncn1nc(-c3ccccc3Cl)nc21`, 0.736 µM (active); that for `O=C(NC1CCCC1)c1cc(-c2ccc(Cl)cc2Cl)on1`, 5.21 µM (active). With `COCCc1nn2c(=O)cc(COC(=O)c3ccccc3C)nc2s1` the figure was 10.4 µM (active). Turning to `Cc1ccc(Cn2nc(C)cc2C(=O)Nc2ccccc2Cl)cc1`, the Potency is 7.36 µM (active). With `CN(C(=O)c1ccco1)c1nnc(C23CC4CC(CC(C4)C2)C3)s1` the figure was 8.26 µM (active); with `CCc1ccc(CNc2ccc3c(c2)ncn3C(C)(C)C)cc1`, 5.85 µM (active); with `CCOC(=O)c1c(C)[nH]c(N=Nc2ccc(C)cc2C)c1C`, 10.4 µM (active). In the case of `CCOc1ccc(Nc2oc(Cc3ccccc3)nc2C#N)cc1`, the Potency is 11.7 µM (active). Turning to `O=C(NNC(=S)Nc1ccccc1)c1ccc(O)cc1`, the Potency is 7.36 µM (active). With `N#Cc1c(N)nc2c(c1N)CC(COc1ccccc1)O2` (configuration not stated) the figure was 7.36 µM (active). With `O=C(CCC1CCCN(C(=O)Cc2cccc(F)c2)C1)N1CCN(c2ccccn2)CC1` (configuration not stated) the figure was 16.5 µM (active). With `N/C(=N\OC(=O)COc1ccccc1)c1ccccn1` the figure was 5.21 µM (active); with `O=C(c1cc(-c2cccc(Cl)c2)on1)N1CCCCCC1`, 4.65 µM (active); with `COc1ccc(OCc2cc(C(=O)N3CCCC(O)C3)no2)c2ccccc12` (configuration not stated), 5.85 µM (active). On to `COc1ccccc1Nc1nc(N)nc(CSC(=S)N2CCOCC2)n1`, for which the Potency is 16.5 µM (active). The result for `c1cn2c(NC3CCCC3)c(-c3ccc(N4CCOCC4)cc3)nc2cn1` reads 6.56 µM (active).

`CCOC(=O)c1c(C)[nH]c(N=Nc2ccc(OC)cc2)c1C`: the Potency was 2.93 µM (active). Consider `Cc1ccc(OC(=O)c2cccc(S(=O)(=O)N3CCCC3)c2)c(-n2nc3ccccc3n2)c1`, for which the Potency is 2.61 µM (active). With `O=C(Nc1ccc2c(c1)CCC2)C1COc2ccccc2O1` (configuration not stated) the figure was 1.47 µM (active); with `NNC(=O)c1cccc(COc2ccc3c(c2)CCC3)c1`, 0.185 µM (active); with `COc1ccc(-n2ncc3c(NCCCn4ccnc4)ncnc32)cc1`, 10.4 µM (active). With `CC1=NN(C(=O)c2ccoc2C)C(O)(C(F)(F)F)C1` (configuration not stated) the figure was 10.4 µM (active). `Cc1ccc(-c2nc(-c3ccncc3)no2)cc1`: the Potency is 1.47 µM (active). With `CCC(=O)Nc1ccc2nc(C3CC3)n(Cc3ccc(C(C)(C)C)cc3)c(=O)c2c1` the figure was 0.185 µM (active). With `CCc1ccc(NC(=O)c2ccccc2Br)cc1` the figure was 2.07 µM (active). Turning to `NNc1ccc(Cl)c(C(=O)O)c1`, the Potency was 6.56 µM (active).

As to `O=C(/C=C/c1nc2ccccc2s1)N1CCCCCC1`, the Potency was 2.07 µM (active). The result for `Nc1ccc(Oc2cc(N)cc(Oc3ccccc3)c2)cc1` reads 8.26 µM (active). With `COc1ccc(-c2c(C)nc3c(-c4ccsc4)cnn3c2N)cc1` the figure was 0.414 µM (active). The result for `CCOC(=O)Nc1sc2c(c1C#N)CCC(C)C2` (configuration not stated) reads 5.21 µM (active).

For `Cc1ccc2oc(-c3ccco3)cc(=O)c2c1`, the Potency is 5.85 µM (active). Turning to `COc1cccc(C(=O)Nc2cc3c(cc2Cl)OCCCO3)c1`, the Potency was 0.826 µM (active). Consider `Cc1ccc(CNc2ccc3c(c2)ncn3C)cc1`, for which the Potency is 3.29 µM (active).

`COCCN(CCOC)S(=O)(=O)c1ccc(C(=O)Nc2sc3c(c2C(N)=O)CCCCC3)cc1`: the Potency was 5.21 µM (active). The result for `COc1cc(/C=C2\Oc3cc(O)ccc3C2=O)ccc1O` reads 5.21 µM (active); that for `COc1ccc2c(c1)CCC/C2=N\NC(=O)c1ccoc1C`, 2.93 µM (active); that for `Fc1cccc(CSc2ccc(-c3ccco3)nn2)c1`, 16.5 µM (active). As to `CCN(CC)S(=O)(=O)c1ccc2oc(Nc3ccccc3)nc2c1`, the Potency is 9.27 µM (active). For the molecule `CCCNC(=O)c1cc(-c2ccc(OC)cc2)on1`, the Potency was 0.927 µM (active). With `N/C(=N\OC(=O)C12CC3CC(CC(C3)C1)C2)c1ccccn1` the figure was 5.21 µM (active); with `CN1CCc2c(sc(NC(=O)C3COc4ccccc4O3)c2C(N)=O)C1` (configuration not stated), 9.27 µM (active); with `CCCn1cnc2cc(NCc3cccs3)ccc21`, 7.36 µM (active).

In the case of `CN(C)c1ccc(/C=C/c2nnnn2-c2ccccc2)cc1`, the Potency was 1.65 µM (active).

As for `Cc1ccc2cc(/C=N/Nc3ccc(C(=O)O)cc3)c(Cl)nc2c1`, the Potency was 2.07 µM (active). The result for `O=C(Nc1cc2c(cc1Cl)OCCCO2)c1ccc(F)cc1` reads 3.69 µM (active); that for `COc1ccccc1/C=N/Nc1nncc2ccccc12`, 4.65 µM (active); that for `COc1ccc(-n2cnc3cc(NCc4ccco4)ccc32)cc1`, 14.7 µM (active). Consider `COCCCNC(=S)N/N=C/c1ccc(N(C)C)cc1Cl`, for which the Potency was 5.85 µM (active).

Take `COc1ccccc1-c1cnn2c(N3CCOCC3)cc(C)nc12`: the Potency was 14.7 µM (active).

For the molecule `O=[N+]([O-])c1ccccc1N/N=C1\CC2CC=CC12` (configuration not stated), the Potency is 16.5 µM (active). The result for `CC(=O)c1sc(N/N=C\c2ccc(C)cc2)nc1C` reads 3.29 µM (active).
